Source: PubChem (Broad Institute)
ERAP1 HTS inh = human ERAP1 aminopeptidase inhibitors, primary screen, biochemical, single point, plate reader | actives 0.15% (n = 340,000) | inhibition, % at 10.7 µM | recombinant ERAP1, Leu-AMC fluorescence, 60 min | AID 652197, 2013 | Endoplasmic reticulum aminopeptidase 1 (Homo sapiens), Q9NZ08;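 active = mean replicate inhibition of at least 30%, or all replicates individually reaching that 30% level; inactive = mean below 30% and not every replicate reaching it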;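 also: 0% = neutral control wells and 100% = L-leucinethiol positive control wells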
PGC1a acetyl inh = inhibitors of PGC1a acetylation signal, primary screen, cell-based, U2OS, AlphaScreen, inhibitor mode; AlphaScreen anti-acetyl-lysine; with virally co-expressed GCN5 acetyltransferase; inhibition, % at 15.6 µM; actives 0.17% (n = 350,000);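 active = every replicate shows inhibition of at least 40%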;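 also: 0% = neutral control wells and 100% = positive control wells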
GSIS activator = GLuc luminescence reporter in INS-1E cells, primary screen for activators of glucose-dependent secretion of insulin. INS-1E GLuc reporter insulin secretion, 2-3 h. activation, % at 16.6 µM. actives 0.61% (n = 370,000). AID 743287, 2014;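 active = lowest replicate activation of at least 40%, so every replicate reaches that level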;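 also: 0% = median of neutral control wells and 100% = median of IBMX positive control wells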
DENV2 CPE rescue = inhibitors of DENV2 cytopathic effect, primary screen, cell-based, plate reader, single concentration | actives 1.7% (n = 350,000) | AID 651640, 2012 | CPE inhibition, % at 9.99 µM | DENV2-infected cells, cytopathic effect rescue; in the data active = CPE inhibition above about 20%, passing the limit was not always enough; tested in BHK-21 cells;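 also: 0% = median of neutral control wells and 100% = median of positive control wells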
Ecoli rRNA inh = reduced GFP signal of wild-type E. coli, primary screen, bacterial rRNA inhibitor project, GFP/RFP fluorescence, OD600, single point. actives 1.6% (n = 350,000). E. coli WT GFP vs humanized-ribosome RFP mutants, 24 h; stronger effect = lower value; DMSO median 0, no signal -100. GFP signal change (wild-type ribosome), % (test concentration not listed);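 active = significant combined selectivity score with lowered wild-type GFP, culture density cut under 30%, mutant RFP and density less affected; inactive = any of these conditions unmet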
CaV13 ICDI inh = Disruptors of the CACNA1D IQ motif to Ca2+-dependent inactivation inhibitor domain association, primary screening, Förster resonance energy transfer in intact living …; HEK cells, CFP/YFP FRET ICDI-IQ, plate reader, 10 min; percent FRET-ratio fall versus neutral wells; inhibition, % at 12.3 µM; actives 0.098% (n = 340,000); AID 743397;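 active = mean replicate inhibition of at least 30% and at least 1% of replicates passing that level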;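 also: 0% = median of the neutral control wells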
Numbers without * were called inactive; nt = not tested or not shown; ! = repeats disagree. In the library only some 3.2% were active in any assay of this set; here they are far more common.

SMILES | ERAP1 HTS inh | PGC1a acetyl inh | GSIS activator | DENV2 CPE rescue | Ecoli rRNA inh | CaV13 ICDI inh
COc1cccc(CN2CC3(CCN(CC4CCOCC4)CC3)c3c([nH]c4cc(OC)ccc34)[C@@H]2CO)c1 | nt | 1 | 8 | -1 | 5 | nt
COC(=O)C[C@@H]1CC[C@@H]2[C@@H](COc3ccc(NC(=O)Nc4ccc(C)cc4)cc3C(=O)N2C)O1 | 0 | -3 | 0 | -2 | 0 | nt
COc1cc(/C=N/Nc2ncnc3sc4c(c23)CCC4)ccc1O | -3 | 5 | 4 | 1 | -20* | -18
CC(C)C(=O)Nc1ccc2c(c1)C(=O)N(C)[C@H]1CC[C@H](CC(=O)NCc3ccccc3F)O[C@@H]1CO2 | nt | 4 | -4 | 2 | -1 | nt
COc1ccc(NC(=O)Nc2ccc3c(c2)C(=O)N([C@@H](C)CO)C[C@@H](C)[C@@H](CN(C)C(=O)Nc2ccccc2)OCCCC[C@H](C)O3)cc1 | 5 | -2 | 8 | 5 | -2 | nt
COCC(=O)N1C[C@@H](C)[C@@H](OC)CN(C)C(=O)c2cc(NC(=O)C3CCC3)ccc2OC[C@@H]1C | nt | 5 | 12 | nt | 2 | nt
COc1ccc(N=C2S/C(=C\c3ccc(N4CCOCC4)o3)C(=O)N2CCc2c[nH]c3ccccc23)cc1 | nt | 62* | nt | nt | nt | nt
C[C@H](CO)N1C[C@H](C)[C@H](CN(C)S(=O)(=O)c2ccc(F)cc2)Oc2ccc(NC(=O)Cc3ccccc3)cc2CC1=O | 0 | 2 | -17 | -4 | -1 | nt
C[C@@H]1CCCCO[C@@H](CN(C)C(=O)Nc2cccc3ccccc23)[C@H](C)CN([C@@H](C)CO)C(=O)c2cc(NC(=O)C3CCCCC3)ccc2O1 | -4 | -18 | 12 | -5 | 5 | nt
C/C(Cn1ncc(N2CCOCC2)c(Cl)c1=O)=N\O | -6 | 2 | 1 | 29* | 20 | -21
Cc1nn(C(=O)c2cccc([N+](=O)[O-])c2)c(C)c1Cl | 1 | nt | 63* | -5 | 16 | -5
Cc1ccccc1-c1cc(C(=O)NCc2cccc(C(F)(F)F)c2)nn1CC1CC(c2cccc([N+](=O)[O-])c2)=NO1 (stereo not drawn) | 0 | -24 | nt | 49* | 7 | -10
C[C@H](CO)N1C[C@H](C)[C@@H](CN(C)Cc2cncnc2)Oc2ncc(C#CC(C)(C)O)cc2C1=O | -2 | -2 | 15 | -5 | 2 | nt
CCC(=O)Nc1ccc2c(c1)C(=O)N(C)[C@@H]1CC[C@H](CC(=O)N[C@@H](C)c3ccccc3)O[C@@H]1CO2 | 1 | -12 | 4 | 139* | 1 | nt
COc1ccc(C(=O)N2C[C@@H]3[C@H](c4ccccc42)[C@@H](CO)N3Cc2ccccc2)cc1 | 1 | -2 | 10 | -4 | -6 | nt
CC(C)NC(=O)Nc1ccc2c(c1)C(=O)N([C@@H](C)CO)C[C@H](C)[C@@H](CN(C)C(=O)Nc1ccccc1)OCCCC[C@H](C)O2 | 0 | 0 | -4 | 5 | -4 | nt
O=C(Nc1cccc(F)c1)N1C[C@@H]2N[C@H](C1)C2c1ccc(-c2ccccc2F)cc1 (stereo partly drawn) | 0 | 1 | -5 | 1 | -61 | nt
CCOC(=O)N1CCN(C(=O)CNC(=O)c2ccc(Cl)cc2Cl)CC1 | -2 | 8 | 26 | 0 | 17 | -2
COC(=O)c1cc(NC(=O)c2cc(-c3ccccc3Cl)oc2C(F)(F)F)ccc1N1CCOCC1 | 4 | -4 | -21 | 0 | -32* | 4
